The text below walks through data of article doi:10.1101/2025.02.07.636106.

Test [1] concerns the target AP-1 complex subunit sigma-1A (UniProt P61966). In words: cross-linking mass spectrometry.
The target of test [2] is AP-1 complex subunit mu-1 (UniProt Q9BXS5). Kind of test: co-fractionation; cross-linking mass spectrometry.
The target in test [3] is Elongation factor 1-alpha 1 (UniProt P68104). In words: cross-linking mass spectrometry.
Test [4] addresses Histone deacetylase 2 (UniProt Q92769). Kind of test: cross-link between two proteins; cross-linking mass spectrometry.
The target of test [5] is Peregrin (UniProt P55201). The test is described as above.
Test [6] concerns the target Abl interactor 1 (UniProt Q8IZP0). Kind of test: co-fractionation; cross-linking mass spectrometry.
The target of test [7] is Dolichyl-diphosphooligosaccharide--protein glycosyltransferase subunit DAD1 (UniProt P61803). Kind of test: co-fractionation; cross-linking mass spectrometry.
Test [8] addresses 26S proteasome non-ATPase regulatory subunit 7 (UniProt P51665). In words: cross-link between two proteins; cross-linking mass spectrometry.
The target in test [9] is 26S proteasome regulatory subunit 10B (UniProt P62333). The test is described as above.
The target in test [10] is Activity-dependent neuroprotector homeobox protein (UniProt Q9H2P0). The description is as above.
Test [11] concerns the target B-cell receptor-associated protein 29 (UniProt Q9UHQ4). The description is as above.
Test [12] has as its target BTB/POZ domain-containing protein 7 (UniProt Q9P203). The description is as above.
Test [13] has as its target Cytochrome b-c1 complex subunit Rieske, mitochondrial (UniProt P47985). Described as above.
The target of test [14] is Elongin-A (UniProt Q14241). The description is as above.
The target in test [15] is Endoplasmic reticulum chaperone BiP (UniProt P11021). Described as above.
Test [16] deals with Histone H2B type 1-M (UniProt Q99879). The test is described as above.
Test [17] concerns the target Histone deacetylase 1 (UniProt Q13547). Described as above.
Test [18] concerns the target Histone-lysine N-methyltransferase 2A (UniProt Q03164). Described as above.
Test [19] concerns the target Histone-lysine N-methyltransferase, H3 lysine-36 specific (UniProt Q96L73). The description is as above.
The target in test [20] is Keratin, type I cytoskeletal 10 (UniProt P13645). The description is as above.
Test [21] addresses KxDL motif-containing protein 1 (UniProt Q9BQD3). The test is described as above.
For test [22], the target named is Lymphatic vessel endothelial hyaluronic acid receptor 1 (UniProt Q9Y5Y7). The test is described as above.
Test [23] addresses Melanoma inhibitory activity protein 2 (UniProt Q96PC5). Described as above.
The target in test [24] is Zinc finger protein DPF3 (UniProt Q92784). The description is as above.
In test [25] the target is Metastasis-associated protein MTA3 (UniProt Q9BTC8). The test is described as above.
The target in test [26] is Methyl-CpG-binding domain protein 2 (UniProt Q9UBB5). The test is described as above.
The target in test [27] is Protein DOP1B (UniProt Q9Y3R5). The description is as above.
Test [28] concerns the target Transcriptional repressor p66-alpha (UniProt Q86YP4). The test is described as above.
The target of test [29] is Transcriptional repressor p66-beta (UniProt Q8WXI9). The description is as above.
Test [30] addresses Tyrosine-protein phosphatase non-receptor type 14 (UniProt Q15678). The description is as above.
Test [31] addresses Histone deacetylase 1 (UniProt Q13547). Kind of test: cross-link between two proteins; affinity purification or IP with mass spectrometry; cross-linking mass spectrometry.
Test [32] concerns the target Paired amphipathic helix protein Sin3a (UniProt Q96ST3). In words: cross-link between two proteins; cross-linking mass spectrometry.
The target in test [33] is Pre-mRNA-splicing factor CWC25 homolog (UniProt Q9NXE8). The description is as above.
For test [34], the target named is Guanine nucleotide-binding protein G(i) subunit alpha-3 (UniProt P08754). Kind of test: co-fractionation; co-fractionation; cross-linking mass spectrometry.
In test [35] the target is Heat shock-related 70 kDa protein 2 (UniProt P54652). Described as above.
Test [36] deals with Tubulin alpha-3E chain (UniProt Q6PEY2). Described as above.
Test [37] deals with AP-2 complex subunit mu (UniProt Q96CW1). In words: cross-link between two proteins; co-fractionation; cross-linking mass spectrometry.
Test [38] has as its target Proteasome subunit alpha type-5 (UniProt P28066). The test is described as above.
In test [39] the target is Proteasome subunit beta type-4 (UniProt P28070). The description is as above.
The target of test [40] is Proteasome subunit beta type-7 (UniProt Q99436). The description is as above.
In test [41] the target is Dolichyl-diphosphooligosaccharide--protein glycosyltransferase 48 kDa subunit (UniProt P39656). In words: cross-link between two proteins; affinity purification or IP with mass spectrometry; cross-linking mass spectrometry.

Chain of Heat shock protein HSP 90-beta, P08238 (P08238 whole entry): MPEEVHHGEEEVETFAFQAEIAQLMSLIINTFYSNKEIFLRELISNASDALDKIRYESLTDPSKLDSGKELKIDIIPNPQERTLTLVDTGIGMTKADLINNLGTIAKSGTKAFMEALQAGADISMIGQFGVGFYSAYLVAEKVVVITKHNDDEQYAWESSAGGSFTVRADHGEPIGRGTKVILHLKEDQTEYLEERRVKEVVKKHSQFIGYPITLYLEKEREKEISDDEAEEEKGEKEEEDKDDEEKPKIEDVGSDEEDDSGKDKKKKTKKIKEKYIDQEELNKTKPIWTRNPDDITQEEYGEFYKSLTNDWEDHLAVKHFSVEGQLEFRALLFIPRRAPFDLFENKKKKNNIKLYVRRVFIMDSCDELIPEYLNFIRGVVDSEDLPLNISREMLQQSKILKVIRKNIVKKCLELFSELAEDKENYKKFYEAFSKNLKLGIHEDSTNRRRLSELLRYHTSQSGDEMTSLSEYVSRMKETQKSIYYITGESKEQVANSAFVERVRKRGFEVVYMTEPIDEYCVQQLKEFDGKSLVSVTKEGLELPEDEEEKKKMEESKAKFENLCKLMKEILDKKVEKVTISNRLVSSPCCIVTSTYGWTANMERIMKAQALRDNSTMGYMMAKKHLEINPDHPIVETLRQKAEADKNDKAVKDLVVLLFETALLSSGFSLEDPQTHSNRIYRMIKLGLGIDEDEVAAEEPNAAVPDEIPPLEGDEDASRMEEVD
Chain of Proteasome subunit beta type-7 (Q99436 whole entry): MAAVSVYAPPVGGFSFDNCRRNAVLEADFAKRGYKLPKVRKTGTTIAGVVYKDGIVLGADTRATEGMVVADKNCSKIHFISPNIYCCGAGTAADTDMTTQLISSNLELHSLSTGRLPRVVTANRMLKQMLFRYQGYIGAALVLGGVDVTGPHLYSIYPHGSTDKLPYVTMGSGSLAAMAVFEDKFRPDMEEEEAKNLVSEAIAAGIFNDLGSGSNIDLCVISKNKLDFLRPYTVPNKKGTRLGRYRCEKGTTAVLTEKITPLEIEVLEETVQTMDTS
Chain of Dolichyl-diphosphooligosaccharide--protein glycosyltransferase subunit DAD1 (P61803 whole entry): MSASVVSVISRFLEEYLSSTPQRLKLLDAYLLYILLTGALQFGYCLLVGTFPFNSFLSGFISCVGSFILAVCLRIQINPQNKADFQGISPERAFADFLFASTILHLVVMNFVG
Chain of AP-1 complex subunit mu-1 (Q9BXS5 whole entry, one chain of several): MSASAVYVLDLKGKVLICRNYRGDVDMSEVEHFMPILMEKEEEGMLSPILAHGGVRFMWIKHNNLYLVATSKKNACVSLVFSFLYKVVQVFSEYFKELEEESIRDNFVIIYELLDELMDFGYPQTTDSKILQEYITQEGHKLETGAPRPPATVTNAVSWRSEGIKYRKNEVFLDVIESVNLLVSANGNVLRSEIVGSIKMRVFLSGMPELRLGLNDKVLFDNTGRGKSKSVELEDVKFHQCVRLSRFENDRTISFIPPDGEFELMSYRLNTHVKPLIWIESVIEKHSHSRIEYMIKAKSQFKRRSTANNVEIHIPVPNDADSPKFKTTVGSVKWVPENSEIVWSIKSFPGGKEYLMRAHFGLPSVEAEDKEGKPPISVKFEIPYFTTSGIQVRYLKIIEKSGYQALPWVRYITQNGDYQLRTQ
Chain of Histone deacetylase 1 (Q13547 whole entry): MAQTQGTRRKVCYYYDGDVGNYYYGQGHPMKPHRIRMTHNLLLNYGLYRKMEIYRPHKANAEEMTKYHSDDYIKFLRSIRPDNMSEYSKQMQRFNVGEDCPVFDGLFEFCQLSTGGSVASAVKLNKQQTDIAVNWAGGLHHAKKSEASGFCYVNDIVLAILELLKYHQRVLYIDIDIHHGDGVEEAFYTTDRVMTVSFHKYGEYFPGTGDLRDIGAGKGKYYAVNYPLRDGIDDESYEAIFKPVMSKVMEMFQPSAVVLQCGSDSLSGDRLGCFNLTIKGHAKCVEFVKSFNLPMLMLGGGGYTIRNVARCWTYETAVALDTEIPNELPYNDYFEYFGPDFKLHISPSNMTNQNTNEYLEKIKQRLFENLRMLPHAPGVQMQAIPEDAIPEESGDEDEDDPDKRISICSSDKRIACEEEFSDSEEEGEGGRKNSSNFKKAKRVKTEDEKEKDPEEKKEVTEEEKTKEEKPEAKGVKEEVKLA
Chain of Abl interactor 1 (Q8IZP0 whole entry): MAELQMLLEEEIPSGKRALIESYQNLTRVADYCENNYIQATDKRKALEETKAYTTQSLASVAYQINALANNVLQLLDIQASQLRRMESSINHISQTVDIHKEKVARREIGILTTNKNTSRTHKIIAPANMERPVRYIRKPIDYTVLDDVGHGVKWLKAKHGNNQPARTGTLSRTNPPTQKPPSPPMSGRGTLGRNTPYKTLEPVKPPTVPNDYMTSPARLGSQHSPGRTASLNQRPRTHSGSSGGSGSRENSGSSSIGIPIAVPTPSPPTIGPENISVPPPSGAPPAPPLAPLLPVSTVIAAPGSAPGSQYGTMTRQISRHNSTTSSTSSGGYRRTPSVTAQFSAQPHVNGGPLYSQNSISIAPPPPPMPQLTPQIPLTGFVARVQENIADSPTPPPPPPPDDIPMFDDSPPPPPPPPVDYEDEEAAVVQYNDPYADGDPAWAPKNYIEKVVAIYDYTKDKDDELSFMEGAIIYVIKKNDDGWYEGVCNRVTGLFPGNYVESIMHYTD
Chain of B-cell receptor-associated protein 29 (Q9UHQ4 whole entry, the tested form may be a part): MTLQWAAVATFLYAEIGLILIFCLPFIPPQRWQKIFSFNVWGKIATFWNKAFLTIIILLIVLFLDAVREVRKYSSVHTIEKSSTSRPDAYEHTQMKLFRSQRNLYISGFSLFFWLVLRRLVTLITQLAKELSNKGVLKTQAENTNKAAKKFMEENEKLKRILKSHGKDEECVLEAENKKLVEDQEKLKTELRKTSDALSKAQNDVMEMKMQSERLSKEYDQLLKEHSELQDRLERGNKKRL
Chain of Metastasis-associated protein MTA3 (Q9BTC8 whole entry, the tested form may be a part): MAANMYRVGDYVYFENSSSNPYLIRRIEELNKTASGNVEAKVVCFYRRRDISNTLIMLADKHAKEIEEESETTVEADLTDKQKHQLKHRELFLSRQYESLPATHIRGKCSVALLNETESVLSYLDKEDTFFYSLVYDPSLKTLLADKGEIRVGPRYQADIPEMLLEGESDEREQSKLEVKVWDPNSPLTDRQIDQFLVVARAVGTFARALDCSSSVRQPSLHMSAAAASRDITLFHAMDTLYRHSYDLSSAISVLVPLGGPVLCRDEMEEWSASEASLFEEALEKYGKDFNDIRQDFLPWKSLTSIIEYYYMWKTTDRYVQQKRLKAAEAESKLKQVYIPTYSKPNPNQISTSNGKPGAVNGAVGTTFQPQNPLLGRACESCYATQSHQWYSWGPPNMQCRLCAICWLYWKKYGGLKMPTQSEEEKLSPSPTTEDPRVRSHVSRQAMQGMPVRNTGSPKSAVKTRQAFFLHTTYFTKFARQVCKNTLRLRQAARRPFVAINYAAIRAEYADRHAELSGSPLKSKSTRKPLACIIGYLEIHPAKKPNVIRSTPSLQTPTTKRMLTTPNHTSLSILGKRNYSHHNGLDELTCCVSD
Chain of Elongin-A (Q14241 whole entry): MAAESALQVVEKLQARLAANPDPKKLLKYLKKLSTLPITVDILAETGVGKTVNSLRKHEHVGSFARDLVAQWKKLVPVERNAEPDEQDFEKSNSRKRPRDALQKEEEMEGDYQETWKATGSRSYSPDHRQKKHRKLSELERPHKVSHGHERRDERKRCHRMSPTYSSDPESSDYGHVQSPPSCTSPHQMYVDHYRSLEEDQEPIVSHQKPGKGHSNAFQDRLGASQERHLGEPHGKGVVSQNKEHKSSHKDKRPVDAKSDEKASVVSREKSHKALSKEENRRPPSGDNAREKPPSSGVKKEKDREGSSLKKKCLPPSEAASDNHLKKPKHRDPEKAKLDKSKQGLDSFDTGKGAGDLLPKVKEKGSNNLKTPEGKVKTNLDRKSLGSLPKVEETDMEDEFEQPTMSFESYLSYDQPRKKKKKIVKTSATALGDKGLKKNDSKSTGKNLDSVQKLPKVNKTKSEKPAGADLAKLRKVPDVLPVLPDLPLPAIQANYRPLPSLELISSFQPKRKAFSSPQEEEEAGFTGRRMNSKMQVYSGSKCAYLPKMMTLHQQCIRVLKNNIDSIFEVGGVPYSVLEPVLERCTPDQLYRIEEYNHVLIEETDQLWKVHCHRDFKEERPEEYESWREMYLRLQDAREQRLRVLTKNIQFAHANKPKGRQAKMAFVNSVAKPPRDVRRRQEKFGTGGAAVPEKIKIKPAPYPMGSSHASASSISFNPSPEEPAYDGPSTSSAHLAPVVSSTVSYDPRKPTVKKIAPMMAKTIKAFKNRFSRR
Chain of Cytochrome b-c1 complex subunit Rieske, mitochondrial (P47985 whole entry, one chain of several): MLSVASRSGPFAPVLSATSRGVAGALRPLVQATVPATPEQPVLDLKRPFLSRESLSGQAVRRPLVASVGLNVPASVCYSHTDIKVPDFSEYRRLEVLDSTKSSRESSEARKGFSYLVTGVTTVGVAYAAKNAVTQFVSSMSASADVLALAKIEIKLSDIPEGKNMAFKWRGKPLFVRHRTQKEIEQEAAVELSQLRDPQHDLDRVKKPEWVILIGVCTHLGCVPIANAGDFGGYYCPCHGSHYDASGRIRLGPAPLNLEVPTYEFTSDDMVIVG
Chain of Methyl-CpG-binding domain protein 2 (Q9UBB5 whole entry, the tested form may be a part): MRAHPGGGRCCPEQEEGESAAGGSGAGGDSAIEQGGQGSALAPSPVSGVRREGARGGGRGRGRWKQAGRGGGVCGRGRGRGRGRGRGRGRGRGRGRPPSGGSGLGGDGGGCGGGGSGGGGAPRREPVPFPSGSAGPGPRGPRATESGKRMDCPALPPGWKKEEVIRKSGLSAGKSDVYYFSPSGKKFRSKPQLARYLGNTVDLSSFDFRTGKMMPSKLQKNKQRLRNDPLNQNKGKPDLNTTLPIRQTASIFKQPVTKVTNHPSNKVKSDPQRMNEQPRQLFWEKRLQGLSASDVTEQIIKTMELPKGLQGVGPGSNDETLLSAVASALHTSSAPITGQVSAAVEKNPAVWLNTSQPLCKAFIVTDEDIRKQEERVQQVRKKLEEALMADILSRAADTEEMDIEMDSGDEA

Regarding AP-1 complex subunit gamma-1, O43747, the “listed as a hit” value in [1] and in test [2] was “yes” in each case.

As for Heat shock protein HSP 90-beta, P08238, the “listed as a hit” value in [3], in test [4] and in test [5] was “yes” each time.

For AP-1 complex subunit sigma-1A, P61966, the “listed as a hit” value in test [2] was “yes”.

For the substance “Cytoplasmic FMR1-interacting protein 1, Q7L576”, the “listed as a hit” value in test [6] is “yes”.

Take “Dolichyl-diphosphooligosaccharide--protein glycosyltransferase subunit 1, P04843”: the “listed as a hit” value in [7] was “yes”.

“Dolichyl-diphosphooligosaccharide--protein glycosyltransferase subunit 2, P04844”: the “listed as a hit” value in test [7] is on record as “yes”.

With “26S proteasome non-ATPase regulatory subunit 12, O00232”, in test [8], the “listed as a hit” value is given as “yes”.

As for Proteasome subunit alpha type-3, P25788, the “listed as a hit” value in [9] is recorded as “yes”.

For the substance “ATP-dependent chromatin remodeler CHD4, Q14839”, the “listed as a hit” value in [10] is listed as “yes”.

As to “Leucine-rich repeat-containing protein 59, Q96AG4”, the “listed as a hit” value in [11] is recorded as “yes”.

On to “Secretory carrier-associated membrane protein 3, O14828”, for which the “listed as a hit” value in [12] was “yes”.

As to “Putative cytochrome b-c1 complex subunit Rieske-like protein 1, P0C7P4”, the “listed as a hit” value in test [13] was “yes”.

Turning to “ATP synthase peripheral stalk subunit OSCP, mitochondrial, P48047”, the “listed as a hit” value in test [14] was “yes”.

For DNA/RNA-binding protein KIN17, O60870, the “listed as a hit” value in [15] was “yes”.

As for ADP/ATP translocase 3, P12236, the “listed as a hit” value in [16] is recorded as “yes”.

On to Collagen alpha-5(IV) chain, P29400, for which the “listed as a hit” value in test [17] is reported as “yes”.

As to Prohibitin 1, P35232, the “listed as a hit” value in [18] is listed as “yes”.

“Protein-L-isoaspartate(D-aspartate) O-methyltransferase, P22061”: in [19], the “listed as a hit” value is on record as “yes”.

Take Keratin, type II cytoskeletal 1, P04264: the “listed as a hit” value in test [20] was “yes”.

As for “Biogenesis of lysosome-related organelles complex 1 subunit 1, P78537”, in test [21], the “listed as a hit” value is reported as “yes”.

Take “B-cell receptor-associated protein 31, P51572”: the “listed as a hit” value in [22] is “yes”.

Consider Syntaxin-7, O15400, for which the “listed as a hit” value in test [23] and in test [24] was “yes” in each case.

Consider “Metastasis-associated protein MTA1, Q13330”, for which the “listed as a hit” value in test [25], in test [26], in test [27], in [28], in [29] and in test [30] was “yes” each time. In addition, the “listed as a hit” value in test [31] is recorded as “yes”.

Take Histone-binding protein RBBP7, Q16576: the “listed as a hit” value in test [32] is listed as “yes”.

Take “Transcriptional repressor p66-beta, Q8WXI9”: the “listed as a hit” value in test [33] was “yes”.

“Guanine nucleotide-binding protein G(i) subunit alpha-2, P04899”: in test [34], the “listed as a hit” value was “yes”.

Heat shock 70 kDa protein 6, P17066: in [35], the “listed as a hit” value is “yes”.

As for Tubulin beta-4B chain, P68371, the “listed as a hit” value in [36] was “yes”.

As for AP-2 complex subunit alpha-1, O95782, in test [37], the “listed as a hit” value is recorded as “yes”.

Turning to Proteasome subunit alpha type-7, O14818, the “listed as a hit” value in test [38] was “yes”.

As for Proteasome subunit beta type-1, P20618, the “listed as a hit” value in test [39] is reported as “yes”.

Take Proteasome subunit alpha type-6, P60900: in test [40], the “listed as a hit” value is reported as “yes”.

On to Proteasome subunit beta type-3, P49720, for which the “listed as a hit” value in test [40] was “yes”.

For the substance Calnexin, P27824, the “listed as a hit” value in test [41] is “yes”.
